Results from PubChem BioAssay (EPA / NIEHS).
Where “and” joins values, the source holds several entries; their conditions need not be identical. Identical values can stand only once. Calls of active or inactive are those of the source. Rule for the calls: active = hit-call score of the fitted dose curve at least 0.9, where 1 is the maximum; inactive = score below 0.9.

Each compound was assayed on E-selectin (Homo sapiens) (UniProt P16581) (assay: BSK_3C_Eselectin: BioMAP Diversity Plus: 3C Assay for Eselectin Biomarker Activity (AID 2283015)). Conditions: primary human endothelial cells (HUVEC); actives raise or lower the signal.
E-selectin (Homo sapiens), sequence (P16581 whole entry, looked up): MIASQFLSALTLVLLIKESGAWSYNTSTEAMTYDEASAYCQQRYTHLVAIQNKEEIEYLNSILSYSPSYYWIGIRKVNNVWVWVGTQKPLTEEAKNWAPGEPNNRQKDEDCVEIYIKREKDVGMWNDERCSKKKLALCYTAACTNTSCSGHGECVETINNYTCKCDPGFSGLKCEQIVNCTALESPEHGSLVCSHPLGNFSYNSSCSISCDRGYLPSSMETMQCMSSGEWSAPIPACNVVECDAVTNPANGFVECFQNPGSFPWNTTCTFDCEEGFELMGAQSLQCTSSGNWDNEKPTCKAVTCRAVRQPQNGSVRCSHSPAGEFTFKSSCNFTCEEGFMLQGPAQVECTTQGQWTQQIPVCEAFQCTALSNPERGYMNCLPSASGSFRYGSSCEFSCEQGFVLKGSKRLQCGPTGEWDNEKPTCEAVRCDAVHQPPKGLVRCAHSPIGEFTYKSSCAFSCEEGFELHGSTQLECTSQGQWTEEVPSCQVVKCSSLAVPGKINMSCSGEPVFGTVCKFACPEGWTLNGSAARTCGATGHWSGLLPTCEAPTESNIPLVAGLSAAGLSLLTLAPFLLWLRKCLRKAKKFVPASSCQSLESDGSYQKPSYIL
Protocol: BSK_3C is a cell-based, multiplexed-readout assay that uses umbilical vein endothelium, a human vascular primary cell, with measurements taken at 24 hours after chemical dosing in a 96-well plate.BSK_3C_Eselectin is an assay component measured in the BSK_3C assay. It measures E-selectin antibody related to regulation of gene expression using ELISA technology.Data from the assay component BSK_3C_Eselectin was analyzed into 1 assay endpoint. This assay endpoint, BSK_3C_Eselectin, was analyzed with bidirectional fitting relative to DMSO as the negative control and baseline of activity. Using a type of binding reporter, gain or loss-of-signal activity can be used to understand changes in the signaling as they relate to the gene SELE. Furthermore, this assay endpoint can be referred to as a primary readout, because this assay has produced multiple assay endpoints where this one serves a signaling function. To generalize the intended target to other relatable targets, this assay endpoint is annotated to the cell adhesion molecules intended target family, where the subfamily is selectins.
The levels of cell surface (or secreted, indicated by the prefix "s") biomarker endpoints were measured by ELISA. Overt cytotoxicity to cells in confluent adherent cultures (all systems other than the BT system) was assessed by measuring total protein levels using sulforhodamine B (SRB) staining in parallel cultures at the time of biomarker measurements, indicated as SRB endpoints. For proliferation assays for adherent cell types, individual cell types are cultured at sub-confluence and relative cell numbers quantified by SRB staining at time points optimized for each system (48 h: 3C and CASM3C systems; 72 h: BT and HDF3CGF systems; 96 h: SAg system). SRB was performed by staining cells with 0.1% SRB after fixation with 10% TCA and reading wells at 560 nm.Viability and proliferation of PBMC (T cells) was quantified by Alamar Blue reduction for the SAg and BT systems. For PBMC viability (referred to as PBMC Cytotoxicity within the assay endpoint names), cells were plated (75,000/well in a 96-well plate) and then chemical samples added for 1 h before addition of activators, SEB and TSST-1 (20 ng/mL final concentration each). Cells were incubated for 90 h. Then, Alamar Blue (20 uL/well) (Invitrogen, Cat DAL1100) was added for 6 h, and the plates were read with a fluorescence microplate reader at 546/580 nm (excitation/emission). For PBMC proliferation, cells were plated and activated as above but incubated for only 16 h prior to addition of Alamar Blue. Plates were read after 6 h.
With C#CC(C)(C)NC(=O)c1cc(Cl)cc(Cl)c1 the outcome was “inactive”. In the case of COc1cccc(C(=O)NN(C(=O)c2cc(C)cc(C)c2)C(C)(C)C)c1C, the outcome is reported as “inactive”. For Nc1nc(N)nc(NC2CC2)n1, the outcome was “inactive”. In the case of O=C(O)c1cc(Oc2ccc(C(F)(F)F)cc2Cl)ccc1[N+](=O)[O-], the outcome is reported as “inactive”. In the case of CCOP(=O)(OCC)Oc1cc(C)nc(C(C)C)n1, the outcome is reported as “inactive”. O=[N+]([O-])c1cc(C(F)(F)F)c(Cl)c([N+](=O)[O-])c1Nc1ncc(C(F)(F)F)cc1Cl was tested, and the AC50 was 1.47 µM (active) and 3.24 µM (active). For N#CSCSC#N, the AC50 was 10.9 µM (active). In the case of CNC(=O)Oc1cccc2c1OC(C)(C)O2, the AC50 is reported as 27.3 µM (active). With CCOP(=S)(Oc1cnc(C(C)(C)C)nc1)OC(C)C (stereo not given) the AC50 was 31.2 µM (active). With CNC(=O)ON=C(C)SC the outcome was “inactive”. For Cc1ccn2nc(S(=O)(=O)Nc3c(F)cccc3F)nc2n1, the outcome was “inactive”. In the case of COP(=O)(OC)C(O)C(Cl)(Cl)Cl (stereo not given), the outcome is reported as “inactive”. O=c1ccc(=O)[nH][nH]1 was tested, and the outcome was “inactive”. In the case of CC(=NC#N)N(C)Cc1ccc(Cl)nc1, the outcome is reported as “inactive”. In the case of CCC(=O)Nc1ccc(Cl)c(Cl)c1, the outcome is reported as “inactive”. In the case of Cc1nn(-c2cc(NS(C)(=O)=O)c(Cl)cc2Cl)c(=O)n1C(F)F, the outcome is reported as “inactive”. CCc1cccc(CC)c1N(COC)C(=O)CCl was tested, and the AC50 was 21.2 µM (active). CCOC(=O)CC(SP(=O)(OC)OC)C(=O)OCC (stereo not given) was tested, and the outcome was “inactive”. For Nc1c(Cl)cc([N+](=O)[O-])cc1Cl, the outcome was “inactive”. CC(C)N(C(=O)SCC(Cl)=C(Cl)Cl)C(C)C was tested, and the AC50 was 30.7 µM (active). With CC(C)[C@H](C(=O)O[C@H](C#N)c1cccc(Oc2ccccc2)c1)c1ccc(Cl)cc1 the outcome was “inactive”. CCCCOC(=O)c1ccccc1C(=O)O was tested, and the outcome was “inactive”. In the case of S=C1NCCN1, the outcome is reported as “inactive”. For CON=C(C(=O)OC)c1ccccc1CON=C(C)c1cccc(C(F)(F)F)c1, the AC50 was 2.35 µM (active). In the case of CSc1nc(NC(C)C)nc(NC(C)C)n1, the outcome is reported as “inactive”. COP(=O)(NC(C)=O)SC (stereo not given) was tested, and the outcome was “inactive”. With CCOP(=O)(NC(C)C)Oc1ccc(SC)c(C)c1 (stereo not given) the outcome was “inactive”. With CCOP(=S)(OCC)Oc1ccc([N+](=O)[O-])cc1 the outcome was “inactive”. With FC(F)C(F)(F)OCC(Cn1cncn1)c1ccc(Cl)cc1Cl (stereo not given) the outcome was “inactive”. With CCCCOC(=O)[C@@H](C)Oc1ccc(Oc2ccc(C#N)cc2F)cc1 the outcome was “inactive”. CN(C)NC(=O)CCC(=O)O was tested, and the outcome was “inactive”. For CC(COc1ccc(Oc2ccccc2)cc1)Oc1ccccn1 (stereo not given), the outcome was “inactive”. For CCCCN(CC)c1c([N+](=O)[O-])cc(C(F)(F)F)cc1[N+](=O)[O-], the outcome was “inactive”. Cc1cc(C2CC2)nc(Nc2ccccc2)n1 was tested, and the outcome was “inactive”. In the case of COc1ccc(C(=CC(=O)N2CCOCC2)c2ccc(Cl)cc2)cc1OC, the AC50 is reported as 10.2 µM (active). With CCCSP(=O)(OCC)SCCC the outcome was “inactive”. For CC(Oc1cccc(Cl)c1)C(=O)O (stereo not given), the outcome was “inactive”. For CCOP(=S)(OCC)SCCSCC, the outcome was “inactive”. With CSC1=N[C@@](C)(c2ccccc2)C(=O)N1Nc1ccccc1 the AC50 was 6.26 µM (active). With CCC(=NOC/C=C/Cl)C1=C(O)CC(C2CCOCC2)CC1=O (stereo not given) the outcome was “inactive”.
